Results from article PMC11995724, “Antibiotic target discovery by integrated phenotypic and activity-based profiling of electrophilic fragments” (Cell chemical biology, 2025).
Among all 3,200 compounds or so, about 75 (2%) showed an effect of 50% or more. The list comes from a sample in which strong results are over-represented; it also holds similar structures and randomly drawn compounds.

system: T1, S. aureus MSSA476; parameters: species or system S. aureus MSSA476 (TSB) or V. cholerae SAD30 (LB); 384-well bacterial growth screen at 25 uM, OD600 relative to DMSO control; conditions: relative growth, OD600, TSB; 25 µM; inhibitor
T1 construct: MSSA476

Structure (SMILES)	% of control remaining [%]
Cc1ccc(C2CC(c3cccs3)=NN2C(=O)CCl)cc1 (stereo not drawn) [4-I22, 2-chloro-1-[5-(4-methylphenyl)-3-(thiophen-2-yl)-4,5-dihydro-1H-pyrazol-1-yl]ethan-1-one]	118.533
CCc1cnc(N2CCN(C(=O)C(C)Cl)CC2)s1 (stereo not drawn) [7-C20, 2-chloro-1-[4-(5-ethyl-1,3-thiazol-2-yl)piperazin-1-yl]propan-1-one]	99.2151
O=C(CCl)Cc1cccc(Cl)c1 [10-E17, 1-chloro-3-(3-chlorophenyl)propan-2-one]	119.375
C=CC(=O)N(CC)Cc1cn(C)nn1 [2-O09, N-ethyl-N-[(1-methyl-1H-1,2,3-triazol-4-yl)methyl]prop-2-enamide]	106.527
O=C(CCl)NC(=O)c1ccc(OC(F)F)cc1 [5-J22, N-(2-chloroacetyl)-4-(difluoromethoxy)benzamide]	106.011
Cc1cc(C(=O)CCl)c(C)n1-c1ccc(Cl)cc1 [10-H18, 2-chloro-1-[1-(4-chlorophenyl)-2,5-dimethyl-1H-pyrrol-3-yl]ethan-1-one]	-0.625
O=C(CCl)c1cc(Cl)ccc1Cl [10-E16, 2-chloro-1-(2,5-dichlorophenyl)ethan-1-one]	80
Cc1cc(C(=O)C(C)Cl)c(C)n1-c1ccc(OC(F)F)cc1 (stereo not drawn) [10-E10, 2-chloro-1-{1-[4-(difluoromethoxy)phenyl]-2,5-dimethyl-1H-pyrrol-3-yl}propan-1-one]	125.938
CS(=O)(=O)c1ccc(C(=O)CCl)cc1 [10-I13, 2-chloro-1-(4-methanesulfonylphenyl)ethan-1-one]	83.125
CCc1cc(SC#N)cc(C)c1NC(=O)CCl [4-M04, 2-chloro-N-[4-(cyanosulfanyl)-2-ethyl-6-methylphenyl]acetamide]	101.382
Cc1cc(C(=O)CCl)c(C)n1-c1ccc(Cl)c(Cl)c1 [10-D18, 2-chloro-1-[1-(3,4-dichlorophenyl)-2,5-dimethyl-1H-pyrrol-3-yl]ethan-1-one]	-0.3125
CC(NC(=O)CCl)c1cn(-c2ccccc2)nn1 (stereo not drawn) [5-O06, 2-chloro-N-[1-(1-phenyl-1H-1,2,3-triazol-4-yl)ethyl]acetamide]	91.0747
C=CC(=O)NCc1nc2c(s1)CCCC2 [1-G18, N-[(4,5,6,7-tetrahydro-1,3-benzothiazol-2-yl)methyl]prop-2-enamide]	119.56
C=CC(=O)NCc1cc(Cl)cc(S(C)(=O)=O)c1 [3-N15, N-[(3-chloro-5-methanesulfonylphenyl)methyl]prop-2-enamide]	97.5185
O=C(CCl)c1cc2c3c(c1)CC(=O)N3CCC2 [10-G16, 6-(2-chloroacetyl)-1-azatricyclo[6.3.1.0,4,12]dodeca-4(12),5,7-trien-2-one]	130.938
CC(C)NC(=O)C(C#N)=Cc1cccc(Cl)c1Cl [9-C07, 2-cyano-3-(2,3-dichlorophenyl)-N-(propan-2-yl)prop-2-enamide]	109.963
CSc1ccc(C(=O)CCl)cc1 [10-E07, 2-chloro-1-[4-(methylsulfanyl)phenyl]ethan-1-one]	2.1875
O=C(CCl)N1N=C(c2cccs2)CC1c1cccs1 (stereo not drawn) [4-O18, 1-[3,5-bis(thiophen-2-yl)-4,5-dihydro-1H-pyrazol-1-yl]-2-chloroethan-1-one]	105.193
COc1cc(C=C(C#N)C(=O)NC2CCCCC2)cc(Cl)c1O [8-H21, 3-(3-chloro-4-hydroxy-5-methoxyphenyl)-2-cyano-N-cyclohexylprop-2-enamide]	104.564
Cc1cc(C(=O)CCl)c(C)n1Cc1ccccc1 [10-M14, 1-(1-benzyl-2,5-dimethyl-1H-pyrrol-3-yl)-2-chloroethan-1-one]	143.438
O=C(CCl)Nc1cc(-n2cnnn2)ccc1Cl [6-A05, 2-chloro-N-[2-chloro-5-(1H-1,2,3,4-tetrazol-1-yl)phenyl]acetamide]	78.1951
CCOc1ccc(C=C(C#N)C(=O)Nc2cccc3ncccc23)cc1 [8-A07, 2-cyano-3-(4-ethoxyphenyl)-N-(quinolin-5-yl)prop-2-enamide]	131.452
CN(C)S(=O)(=O)c1ccc(Cl)c(NC(=O)CCl)c1 [6-H12, 2-chloro-N-[2-chloro-5-(dimethylsulfamoyl)phenyl]acetamide]	88.439

Structure (SMILES)	% of control remaining [%]
CCOC(=O)c1ccc(NC(=O)CCl)cc1 [4-E17, ethyl 4-(2-chloroacetamido)benzoate]	118.152
O=C(CCl)Cc1cc(Cl)cc(Cl)c1 [10-I15, 1-chloro-3-(3,5-dichlorophenyl)propan-2-one]	23.125
COc1cc(Cl)c(C)cc1N1C(=O)C=CC1=O [10-B15, 1-(4-chloro-2-methoxy-5-methylphenyl)-2,5-dihydro-1H-pyrrole-2,5-dione]	91.875
CS(=O)(=O)N1CCCc2cc(C(=O)CCl)ccc21 [10-H19, 2-chloro-1-(1-methanesulfonyl-1,2,3,4-tetrahydroquinolin-6-yl)ethan-1-one]	1.5625
O=C1C=CC(=O)N1CCc1ccc(F)cc1 [10-C21, 1-[2-(4-fluorophenyl)ethyl]-2,5-dihydro-1H-pyrrole-2,5-dione]	70.9375
CC(Cl)C(=O)N1CCN(C(C)c2cccc(C#N)c2)CC1 (stereo not drawn) [7-P22, 3-{1-[4-(2-chloropropanoyl)piperazin-1-yl]ethyl}benzonitrile]	115.542
CC(c1ccc(C(F)(F)F)c(Cl)c1)N(C)C(=O)CCl (stereo not drawn) [7-F14, 2-chloro-N-{1-[3-chloro-4-(trifluoromethyl)phenyl]ethyl}-N-methylacetamide]	6.593
COCCn1c(C)cc(C(=O)CCl)c1C [10-D13, 2-chloro-1-[1-(2-methoxyethyl)-2,5-dimethyl-1H-pyrrol-3-yl]ethan-1-one]	103.125
CCCc1ccc(-c2csc(NC(=O)CCl)n2)cc1 [4-C09, 2-chloro-N-[4-(4-propylphenyl)-1,3-thiazol-2-yl]acetamide]	5.717
O=C(CCl)N[C@H](CO)Cc1ccccc1 [6-G20, 2-chloro-N-[(2S)-1-hydroxy-3-phenylpropan-2-yl]acetamide]	109.61
Cl.O=C(CCl)NC1CCN(Cc2cscn2)CC1 [7-H04, 2-chloro-N-{1-[(1,3-thiazol-4-yl)methyl]piperidin-4-yl}acetamide hydrochloride]	88.2261
COc1cc(NC(=O)CCl)cc(OC)c1 [4-G09, 2-chloro-N-(3,5-dimethoxyphenyl)acetamide]	119.295
N#CC(=Cc1ccc(Cl)c([N+](=O)[O-])c1)C(=O)N1CCCC1 [9-N05, 3-(4-chloro-3-nitrophenyl)-2-(pyrrolidine-1-carbonyl)prop-2-enenitrile]	107.566
CCCc1ccc(C(=O)CCl)cc1 [10-C04, 2-chloro-1-(4-propylphenyl)ethan-1-one]	134.375
C[C@H]1CN(C(=O)CCl)CCN1C(=O)c1cscn1 [5-L05, 2-chloro-1-[(3S)-3-methyl-4-(1,3-thiazole-4-carbonyl)piperazin-1-yl]ethan-1-one]	92.5319
Cc1cc(C)cc(-n2c(C)cc(C(=O)CCl)c2C)c1 [10-E04, 2-chloro-1-[1-(3,5-dimethylphenyl)-2,5-dimethyl-1H-pyrrol-3-yl]ethan-1-one]	128.438
CCn1cc(S(=O)(=O)N2CCSSCC2)cn1 [10-N19, 5-[(1-ethyl-1H-pyrazol-4-yl)sulfonyl]-1,2,5-dithiazepane]	97.1875
C=CC(=O)NCC1(OC)CCC(C)CC1 (stereo not drawn) [1-P08, N-[(1-methoxy-4-methylcyclohexyl)methyl]prop-2-enamide]	89.3187
O=C(CCl)NSc1ccc([N+](=O)[O-])cc1 [4-P13, 2-chloro-N-[(4-nitrophenyl)sulfanyl]acetamide]	1.906
C=CC(=O)N1CCCCC1c1noc(C2CC2)n1 (stereo not drawn) [3-K12, 1-[2-(5-cyclopropyl-1,2,4-oxadiazol-3-yl)piperidin-1-yl]prop-2-en-1-one]	93.3391
O=C(CCl)N(Cc1ccc(Cl)c([N+](=O)[O-])c1)c1ccccc1 [6-H06, 2-chloro-N-[(4-chloro-3-nitrophenyl)methyl]-N-phenylacetamide]	8.195
Cc1cc(C(=O)CCl)c(C)n1-c1ccc(OC(F)F)c(Cl)c1 [10-K04, 2-chloro-1-{1-[3-chloro-4-(difluoromethoxy)phenyl]-2,5-dimethyl-1H-pyrrol-3-yl}ethan-1-one]	0
